Values joined by “and” are separate entries in the source; they are usually repeats but may differ in a detail not shown here. Equal values may be shown once. Inconclusive results are not listed. A structure can be active in one record and inactive in another. Active and inactive are the calls of the source. Unless noted, calls come from the whole dose curve; as a rule, active = well fitted curve in the direction sought with a large enough effect in the repeat runs; inconclusive = weak or mixed curves; inactive = no such curve, though single readings can be large; an effect the other way counts as inactive or inconclusive.
Tests used:
[1] = qHTS assay to identify small molecule antagonists of the thyroid receptor (TR) signaling pathway - cell viability counter screen (AID 743064); note: nearly all actives have a fitted effect of over 50% in size; note: potency is the fitted concentration of half-maximal effect
How it was run: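 Plate GH3.TRE-Luc cells; incubate 4 h at 37 °C; add compound, then T3 to 1 nM final; incubate 23.5 h; add CellTiter-Fluor; incubate 30 min at 37 °C, 5% CO2; read fluorescence.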

[2] = qHTS assay to identify small molecule antagonists of the estrogen receptor alpha (ER-alpha) signaling pathway - cell viability counter screen (AID 743074; calls by dose curve;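 note: HEK293 cells carrying ER-alpha-UAS-bla reporter stimulated with 17beta-estradiol; nearly all actives have a fitted effect of over 45% in size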)
[3] = qHTS assay to identify small molecule antagonists of the estrogen receptor alpha (ER-alpha) signaling pathway using the BG1 cell line - cell viability counter screen (AID 743081);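 note: compound given together with 17beta-estradiol as the ER stimulus; nearly all actives have a fitted effect of over 45% in size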; note: potency is the fitted concentration of half-maximal effect
Aromatase (Homo sapiens) = Aromatase (Homo sapiens) (UniProt P11511); test: qHTS assay to identify aromatase inhibitors (AID 743083); note: nearly all actives have a fitted effect of over 55% in size; note: potency is the fitted concentration of half-maximal effect
Aromatase (Homo sapiens), sequence (P11511 whole entry, looked up): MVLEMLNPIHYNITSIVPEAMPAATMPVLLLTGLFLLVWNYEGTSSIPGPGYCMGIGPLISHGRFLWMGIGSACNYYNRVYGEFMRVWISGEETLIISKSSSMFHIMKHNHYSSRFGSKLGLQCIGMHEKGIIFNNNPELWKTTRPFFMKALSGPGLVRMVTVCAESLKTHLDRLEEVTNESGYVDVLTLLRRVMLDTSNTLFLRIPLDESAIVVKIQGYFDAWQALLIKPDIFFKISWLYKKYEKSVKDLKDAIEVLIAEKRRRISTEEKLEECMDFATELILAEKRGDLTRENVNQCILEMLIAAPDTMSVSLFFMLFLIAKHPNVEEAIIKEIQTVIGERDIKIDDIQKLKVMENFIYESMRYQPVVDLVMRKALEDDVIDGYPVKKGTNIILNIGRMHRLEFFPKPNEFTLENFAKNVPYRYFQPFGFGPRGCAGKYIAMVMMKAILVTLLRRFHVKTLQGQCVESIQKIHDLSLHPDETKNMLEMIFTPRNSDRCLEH

[4] = qHTS assay to identify aromatase inhibitors - cell viability counter screen (AID 743084);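 note: cells stimulated with testosterone during compound exposure; nearly all actives have a fitted effect of over 55% in size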; note: potency is the fitted concentration of half-maximal effect
[5] = biological target: Aryl hydrocarbon receptor (Homo sapiens) (UniProt P35869); test: qHTS assay to identify small molecule that activate the aryl hydrocarbon receptor (AhR) signaling pathway (AID 743085); note: nearly all actives have a fitted effect of over 15% in size; note: potency is the fitted concentration of half-maximal effect;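 for activation: HG2L7.5c1 human HepG2 liver cells with stably integrated DRE-driven firefly reporter; series mostly up to about 70 µM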
Aryl hydrocarbon receptor (Homo sapiens), sequence (P35869 whole entry, looked up): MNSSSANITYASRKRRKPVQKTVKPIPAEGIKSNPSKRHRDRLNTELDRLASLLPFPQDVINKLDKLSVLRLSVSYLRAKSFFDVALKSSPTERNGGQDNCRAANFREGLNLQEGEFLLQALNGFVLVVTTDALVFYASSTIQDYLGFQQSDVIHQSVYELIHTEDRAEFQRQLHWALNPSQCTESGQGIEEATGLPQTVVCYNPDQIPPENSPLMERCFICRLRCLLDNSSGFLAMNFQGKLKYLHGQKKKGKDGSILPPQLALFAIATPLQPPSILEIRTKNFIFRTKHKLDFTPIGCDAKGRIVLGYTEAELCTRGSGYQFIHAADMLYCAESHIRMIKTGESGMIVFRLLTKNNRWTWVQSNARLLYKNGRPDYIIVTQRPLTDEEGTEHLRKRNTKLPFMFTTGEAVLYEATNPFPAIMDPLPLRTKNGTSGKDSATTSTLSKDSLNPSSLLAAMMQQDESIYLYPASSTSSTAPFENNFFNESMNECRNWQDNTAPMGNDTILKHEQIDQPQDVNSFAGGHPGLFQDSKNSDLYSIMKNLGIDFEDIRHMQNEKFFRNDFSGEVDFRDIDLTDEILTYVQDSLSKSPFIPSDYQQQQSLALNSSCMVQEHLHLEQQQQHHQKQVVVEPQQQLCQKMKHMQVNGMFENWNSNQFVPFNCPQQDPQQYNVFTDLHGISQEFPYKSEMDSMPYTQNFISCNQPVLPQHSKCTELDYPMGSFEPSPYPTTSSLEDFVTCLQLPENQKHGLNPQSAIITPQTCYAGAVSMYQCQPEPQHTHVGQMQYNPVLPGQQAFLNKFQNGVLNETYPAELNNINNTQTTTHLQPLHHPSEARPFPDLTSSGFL
How it was run: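 Steps: seed HepG2-AhR-luc cells; allow 5 h at 37C; pin-transfer test compound or vehicle; incubate 24 h at 37C; add viability dye (30 min, 37C) and read fluorescence; add luciferase substrate (30 min, RT) and read luminescence.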

[6] = qHTS assay to identify small molecule that activate the aryl hydrocarbon receptor (AhR) signaling pathway - cell viability counter screen (AID 743086);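 note: HepG2 liver cells carrying the AhR DRE luciferase reporter; series mostly up to about 70 µM; nearly all actives have a fitted effect of over 45% in size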
How it was run: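 Cytotoxicity counter screen: CellTiter-Fluor signal (30 min, 37 C) in 4000 HepG2 cells/well carrying the DRE-luciferase reporter, following 24 h compound exposure at 37 C.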

[7] = biological target: Peroxisome proliferator-activated receptor gamma (Homo sapiens) (UniProt P37231); test: qHTS assay to identify small molecule agonists of the peroxisome proliferator-activated receptor gamma (PPARg) signaling pathway (AID 743094; active = well fitted activation curve with a large enough effect in the signal ratio in the repeat runs, not every such curve was filed as active; the % refers to the signal ratio)
Peroxisome proliferator-activated receptor gamma (Homo sapiens), sequence (P37231 whole entry, looked up): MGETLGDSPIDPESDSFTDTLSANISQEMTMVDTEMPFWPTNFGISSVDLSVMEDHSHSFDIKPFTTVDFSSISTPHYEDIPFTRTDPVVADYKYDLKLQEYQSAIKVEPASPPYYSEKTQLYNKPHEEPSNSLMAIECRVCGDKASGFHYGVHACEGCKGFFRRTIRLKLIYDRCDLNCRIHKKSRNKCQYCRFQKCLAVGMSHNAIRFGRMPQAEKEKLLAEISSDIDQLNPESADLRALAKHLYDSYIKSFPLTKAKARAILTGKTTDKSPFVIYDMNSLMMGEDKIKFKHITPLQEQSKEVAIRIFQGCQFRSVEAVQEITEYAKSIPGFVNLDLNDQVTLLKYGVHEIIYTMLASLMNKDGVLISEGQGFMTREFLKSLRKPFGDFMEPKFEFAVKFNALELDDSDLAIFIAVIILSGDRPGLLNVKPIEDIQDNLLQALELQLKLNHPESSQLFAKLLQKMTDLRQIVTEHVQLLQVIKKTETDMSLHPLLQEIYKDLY
How it was run: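 GeneBLAzer PPARg UAS-bla HEK293H cells carrying a stably integrated beta-lactamase reporter were pre-incubated 5 h at 37C, then exposed to compounds in DMSO for 17 h at 37C; LiveBLAzer B/G FRET substrate was added for 1 h at room temperature and fluorescence read.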

[8] = biological target: Peroxisome proliferator-activated receptor gamma (Homo sapiens) (UniProt P37231); test: qHTS assay to identify small molecule antagonists of the peroxisome proliferator-activated receptor gamma (PPARg) signaling pathway (AID 743191; calls by dose curve; note: series mostly up to about 63 µM; nearly all actives have a fitted effect of over 30% in size)
How it was run: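 Beta-lactamase reporter under UAS control in HEK293H PPARg-bla cells; compound treatment 17 h at 37C. Read-out: fluorescence intensity after 1 h room-temperature incubation with LiveBLAzer B/G FRET substrate.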

[9] = qHTS assay for small molecule agonists of the antioxidant response element (ARE) signaling pathway (AID 743202; active = well fitted activation curve with a large enough effect in the signal ratio in the repeat runs, not every such curve was filed as active; the % refers to the signal ratio; note: potency is the fitted concentration of half-maximal effect)
How it was run: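 Quantitative high-throughput format in HepG2 cells bearing an integrated ARE-beta-lactamase reporter. Compound exposure lasted 16 h at 37 C, and fluorescence was read 2 h after adding LiveBLAzer B/G substrate at room temperature.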

[10] = qHTS assay for small molecule activators of the heat shock response signaling pathway - cell viability counter screen (AID 743209); note: nearly all actives have a fitted effect of over 50% in size; note: potency is the fitted concentration of half-maximal effect
How it was run: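 CellSensor HSE-bla HeLa cells, plated overnight at 37 C/5% CO2, were exposed to compounds in DMSO for 5 h at 37 C. Viability was then read in the same wells by CellTiter-Glo luminescence after 30 min at room temperature.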

[11] = tested on: thyroid hormone receptor (rat, GH3 cells); test: qHTS assay to identify small molecule agonists of the thyroid receptor (TR) signaling pathway (AID 743066; calls by dose curve)
[12] = qHTS assay to identify small molecule antagonists of the peroxisome proliferator-activated receptor gamma (PPARg) signaling pathway - cell viability counter screen (AID 743194); note: nearly all actives have a fitted effect of over 55% in size; note: potency is the fitted concentration of half-maximal effect
How it was run: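 Viability was measured as CellTiter-Glo luminescence in GeneBLAzer PPARg UAS-bla HEK293H cells. These cells had been exposed 17 h at 37 C to compounds together with rosiglitazone at 50 nM final, with the beta-lactamase readout taken in the same wells.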

[13] = qHTS assay for small molecule agonists of the antioxidant response element (ARE) signaling pathway - cell viability counter screen (AID 743203; calls by dose curve; note: nearly all actives have a fitted effect of over 55% in size; note: potency is the fitted concentration of half-maximal effect)
How it was run: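 CellSensor ARE-bla HepG2 cells, 2,000 per well, rested 5 hrs at 37C/5% CO2, then exposed to compound in DMSO for 16 hrs; viability read as CellTiter-Glo luminescence after 30 min at room temperature, in the reporter wells.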

[14] = qHTS assay to identify small molecule antagonists of the thyroid receptor (TR) signaling pathway (AID 743065); note: nearly all actives have a fitted effect of over 55% in size; note: potency is the fitted concentration of half-maximal effect
How it was run: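 Antagonism measured as loss of luciferase signal in GH3 cells stably carrying a TRE-luciferase reporter, co-treated with compound and T3 (1 nM final) for 23.5 h at 37 C. Viability was read in the same well by CellTiter-Fluor.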

[15] = qHTS assay for small molecule activators of the heat shock response signaling pathway (AID 743210; active = well fitted activation curve with a large enough effect in the signal ratio in the repeat runs, with a control signal flat, not every such curve was filed as active; the % refers to the signal ratio;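 note: HeLa cells with beta-lactamase reporter driven by heat shock elements; series mostly up to about 63 µM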)
How it was run: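 HeLa HSE-bla cells, overnight plating; cpd in DMSO 5 h, 37 C; LiveBLAzer B/G FRET substrate 2.5 h RT; fluorescence intensity read.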

[16] = biological target: Estrogen receptor (Homo sapiens) (UniProt P03372); test: qHTS assay to identify small molecule antagonists of the estrogen receptor alpha (ER-alpha) signaling pathway (AID 743069; active = well fitted curve in the direction sought with a large enough effect in the signal ratio in the repeat runs, not every such curve was filed as active; the % refers to the signal ratio)
Estrogen receptor (Homo sapiens), sequence (P03372 whole entry, looked up): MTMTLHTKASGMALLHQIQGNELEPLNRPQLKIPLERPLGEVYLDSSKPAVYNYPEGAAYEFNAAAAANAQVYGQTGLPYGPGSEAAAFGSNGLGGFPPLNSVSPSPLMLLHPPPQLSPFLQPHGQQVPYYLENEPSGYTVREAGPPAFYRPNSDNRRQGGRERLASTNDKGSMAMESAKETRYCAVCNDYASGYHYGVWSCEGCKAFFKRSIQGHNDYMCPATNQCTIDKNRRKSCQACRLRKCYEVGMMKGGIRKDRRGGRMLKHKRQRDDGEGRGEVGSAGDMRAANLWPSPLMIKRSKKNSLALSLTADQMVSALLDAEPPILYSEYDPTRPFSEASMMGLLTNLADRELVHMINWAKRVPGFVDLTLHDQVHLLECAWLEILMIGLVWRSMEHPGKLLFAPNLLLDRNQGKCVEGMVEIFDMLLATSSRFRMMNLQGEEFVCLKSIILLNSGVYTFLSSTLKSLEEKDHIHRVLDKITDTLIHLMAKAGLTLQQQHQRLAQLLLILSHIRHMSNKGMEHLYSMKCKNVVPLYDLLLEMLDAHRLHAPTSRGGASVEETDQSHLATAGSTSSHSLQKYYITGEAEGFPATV
How it was run: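 ER-alpha-UAS-bla GripTite HEK293 line; 2% charcoal-stripped FBS overnight; plated, 4 hr 37C/5% CO2; cpd in DMSO + 17beta-estradiol, 18 hr 37C; LiveBLAzer B/G FRET substrate 2 hr RT; fluorescence intensity.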

[17] = biological target: Estrogen receptor (Homo sapiens) (UniProt P03372); test: qHTS assay to identify small molecule agonists of the estrogen receptor alpha (ER-alpha) signaling pathway (AID 743075; calls by dose curve;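 note: HEK293 GripTite cells with ER-alpha and UAS-driven beta-lactamase reporter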)
[18] = biological target: Estrogen receptor (Homo sapiens) (UniProt P03372); test: qHTS assay to identify small molecule agonists of the estrogen receptor alpha (ER-alpha) signaling pathway using the BG1 cell line (AID 743079); note: nearly all actives have a fitted effect of over 20% in size
[19] = qHTS assay to identify small molecule antagonists of the estrogen receptor alpha (ER-alpha) signaling pathway using the BG1 cell line (AID 743080; calls by dose curve;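 note: BG1 cells stimulated with 17beta-estradiol alongside compound; nearly all actives have a fitted effect of over 25% in size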; note: potency is the fitted concentration of half-maximal effect)
How it was run: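 BG1-Luc-4E2 cells (endogenous full-length ER-alpha, 4xERE luciferase) hormone-starved 5 days in charcoal-stripped FBS, plated 4,000/well for 24 h, then compound plus 17beta-estradiol for 21.5 h at 37 C; ONE-Glo luminescence read.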

Measured: Potency

Cc1c(OCC(F)(F)F)ccnc1CS(=O)c1nc2ccccc2[nH]1 (centres undefined)
inactive: [1] | [2] | [3] | Aromatase (Homo sapiens) | [4] | [6] | [7] | [8] | [10]
active: [5] 4.22 µM and 19.3 µM | [9] 8.41 µM

CCCCC/C=C/C=C/C=O
inactive: [11] | [2] | [3] | Aromatase (Homo sapiens) | [4] | [5] | [13] | [10]
active: [12] 38.6 µM and 38.9 µM

Cc1ccc(C(=O)c2cc(O)c(O)c([N+](=O)[O-])c2)cc1
inactive: [11] | [4] | [5] | [6] | [10] | [15]
inactive and 61.1 µM (active): [1]
active: [14] 68.6 µM | [3] 33.5 µM and 54.5 µM

NC=O
not listed: [2] | [12] | [16] | [17] | [18] | [19]
inactive: all other assays above

CC(C)OC(=O)C(C)(C)Oc1ccc(C(=O)c2ccc(Cl)cc2)cc1
inactive and 61.1 µM (active): [19]
inactive: [16] | [2] | [17] | [18] | [3] | [5] | [13] | [10] | [15]
inactive and 68.6 µM (active): Aromatase (Homo sapiens)

CCCCCCCCCCCO
inactive and 61.1 µM (active): [13]
inactive and 27.3 µM (active): Aromatase (Homo sapiens) | [4]
inactive and 43.6 µM (active): [10]
inactive and 30.6 µM (active): [1]
not listed: [6] | [12] | [14] | [15]
inactive: all other assays above

CCCC(=O)O
inactive: [1] | [2] | [3] | Aromatase (Homo sapiens) | [4] | [5] | [7] | [9] | [13] | [10] | [15]

O=C1c2cccc(O)c2C(=O)c2c(O)cccc21
not listed: [3] | [6] | [9] | [16] | [17] | [18] | [19]
inactive: all other assays above

C=C(C)C1CC=C(C)CC1 (centres undefined)
not listed: [6] | [7] | [8] | [11] | [14]
inactive: all other assays above
